Data from PubChem BioAssay AID1952 (The Scripps Research Institute Molecular Screening Center, 2009).
In all, about 2,400 compounds went through this assay and about 1,200 (50%) were called active. No stated cut-off is given here; in the data, active means inhibition above about 24%; inactive means the rest. The set was probably picked from earlier hits. Only a sample is shown.

molecular target: Neuropeptides B/W receptor type 1 (Homo sapiens) (UniProt P48145); assay: GPR7 receptor antagonists, confirmation, cell-based, fluorescence, single concentration (AID 1952); conditions: GPR7-expressing cells, calcium fluorescence antagonist mode; at 4.4 µM; stronger effect = higher value;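 further: stimulated with the GPR7 agonist NPW; 0% = agonist plus vehicle and 100% = vehicle alone without agonist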
Sequence (P48145 whole entry, looked up): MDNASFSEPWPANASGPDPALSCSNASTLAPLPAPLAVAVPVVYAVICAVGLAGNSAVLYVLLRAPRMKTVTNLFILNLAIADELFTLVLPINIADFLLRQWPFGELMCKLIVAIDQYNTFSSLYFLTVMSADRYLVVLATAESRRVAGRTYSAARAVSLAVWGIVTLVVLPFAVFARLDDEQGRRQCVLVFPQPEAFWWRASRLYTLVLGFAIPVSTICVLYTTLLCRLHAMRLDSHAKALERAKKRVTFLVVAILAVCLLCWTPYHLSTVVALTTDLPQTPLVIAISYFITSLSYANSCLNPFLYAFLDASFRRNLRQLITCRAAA

inhibition, active:
C=CCC1(CC=C)CCCN1C(=O)c1cc(COc2ccc(-n3cncn3)cc2)on1 29.2%
COc1ccc(C2Nc3ccccc3C(=O)N2Cc2ccccc2)cc1Cn1nnc2ccccc21 (stereo not given) 31.7%
N#CC1=C(SCc2ccc(C#N)cc2)N=C(N)C(c2nc(-c3ccccc3)cs2)C12CCCCC2 (stereo not given) 44.2%
CCN1/C(=C\c2ccc3ccccc3[n+]2CC)Sc2cc(C)ccc21 49.3%
Cc1cccc(CS(=O)(=O)c2ncc(Cl)c(C(=O)Nc3ccc(F)cc3)n2)c1 51.2%
CCSc1nsc(NC(=O)Nc2cccc(C(C)=O)c2)n1 43.7%
CC(=O)N1CCCc2cc(S(=O)(=O)N3CCCC(C(=O)N4CCN(c5cccc(Cl)c5)CC4)C3)ccc21 (stereo not given) 69.6%
c1ccc(C2CNCc3c2ccc2ccccc32)cc1 (stereo not given) 89.5%
N=c1c2c(-c3ccccc3)c(-c3ccccc3)n(Cc3ccccc3)c2ncn1CCCO 26.6%
COc1ccc([N+](=O)[O-])cc1N(CC(O)CN(CC(C)C)CC(C)C)S(=O)(=O)c1ccc(C)cc1 (stereo not given) 31.9%
CCc1ccc2nc(N(CCCN(C)C)C(=O)c3ccc4c(c3)OCCO4)sc2c1 40%
O=C(Nc1nc(-c2ccc3c(c2)OCO3)cs1)c1ccncc1 55.1%
O=C(CN1CCN(C(=S)NC2CCCC2)CC1)Nc1ccc(Oc2ccccc2)cc1 28.6%

inhibition, inactive:
COc1ccc(C)cc1NC(=O)NCCCCc1ccccc1 4.53%
CCN(CC)CCOCCOc1ccc(Cl)c2ccccc12 20.8%
COc1cc(NC(=O)CN2C(=O)NC(C)(c3ccc(OC(F)F)cc3)C2=O)cc(OC)c1OC (stereo not given) 23.2%
C=CCNC(=O)COC(=O)c1ccccc1C(=O)N(C)C1CCCCC1 -3.62%
COc1ccccc1Oc1ccc(S(=O)(=O)Nc2cccnc2)cc1 16.8%
COc1ccc(N=C2SC(C(=O)Nc3ccc(F)cc3)CC(=O)N2C)cc1 (stereo not given) 4.38%
COCCCNC(=S)N1CCN(c2nc(-c3cccc(OC)c3)cs2)CC1 19%
CCOc1ncccc1C(=O)NCCc1ccc(OC)cc1 15%
Cc1ccccc1Nc1nnc(SCC(=O)c2cc3ccccc3o2)s1 3.71%
Cc1ccc(NC(=O)CN2C(=O)NC(C)(c3ccc(Cl)cc3)C2=O)c(Br)c1 (stereo not given) 18.8%
O=S(=O)(c1ccc(OCC(O)CN2CCN(c3ccccc3Cl)CC2)cc1)N1CCOCC1 (stereo not given) 11.4%
O=C(COc1ccccc1)NCc1ccc2c(c1)OCO2 14.3%
